A short description of assay [1]: A CellTox Green Cytotoxicity Assay to monitor cytotoxicity in HEK293 cells - 40 hour (AID 1224871). Note: nearly all actives have a fitted effect of over 45% in size. Note: potency is the fitted concentration of half-maximal effect. The method in brief:
(§1)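 Read-out: fluorescence of a cell-impermeant cyanine dye staining DNA of dead cells, proportional to cytotoxicity. HEK293, 600 cells/well with reagent, compound (23 nL DMSO) added after 5 h; reads at 0, 8, 16, 24, 32, 40 h.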

Assay [2] is described as follows: qHTS RealTime-Glo MT Cell Viability Assay in HepG2 cells - 8 hour (AID 1224873). Note: nearly all actives have a fitted effect of over 55% in size. Note: potency is the fitted concentration of half-maximal effect. The method, boiled down:
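HepG2 cells mixed with RealTime-Glo MT reagents (NanoLuc plus cell-permeant prosubstrate) were seeded at 600 cells/well, incubated 5 h at 37 C/5% CO2, then pinned with compounds in DMSO; nonlytic luminescence tracked viability during 40 h treatment.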
On the technique in general: Quantitative high-throughput screening tests each substance at several concentrations.

Assay [3] in a line: A CellTox Green Cytotoxicity Assay to monitor cytotoxicity in HEK293 cells - 24 hour (AID 1224875). For activity change: series mostly up to about 77 µM. Note: nearly all actives have a fitted effect of over 45% in size. Note: potency is the fitted concentration of half-maximal effect. The method in brief: as §1
The nature of assay [4]: A CellTox Green Cytotoxicity Assay to monitor cytotoxicity in HepG2 cells - 16 hour (AID 1224876). Note: nearly all actives have a fitted effect of over 45% in size. Note: potency is the fitted concentration of half-maximal effect. The method in brief: (§2)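 HepG2, 600 cells/well premixed w/ CellTox Green; 5 h settle, 37 C/5% CO2; pintool cpd add (DMSO); 37 C, 40 h; fluorescence read at 0, 8, 16, 24, 32, 40 h.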
Assay [5] is described as follows: qHTS RealTime-Glo MT Cell Viability Assay in HepG2 cells - 32 hour (AID 1224877). Note: nearly all actives have a fitted effect of over 55% in size. Note: potency is the fitted concentration of half-maximal effect. The method in brief:
(§3)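 Cell number in HepG2 cultures estimated from NanoLuc luminescence generated by metabolic reduction of a prosubstrate by living cells. The homogeneous, nonlytic format allowed repeated reads at 0, 8, 16, 24, 32 and 40 h of compound exposure.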

Assay [6] is described as follows: A CellTox Green Cytotoxicity Assay to monitor cytotoxicity in HepG2 cells - 24 hour (AID 1224878). Note: nearly all actives have a fitted effect of over 45% in size. Note: potency is the fitted concentration of half-maximal effect. The method, boiled down: as §2
Assay [7] can be described thus: A CellTox Green Cytotoxicity Assay to monitor cytotoxicity in HepG2 cells - 40 hour (AID 1224879). Note: nearly all actives have a fitted effect of over 40% in size. Note: potency is the fitted concentration of half-maximal effect. The method, boiled down:
as §2

Assay [8] is described as follows: qHTS RealTime-Glo MT Cell Viability Assay in HEK293 cells - 0 hour (AID 1224880). The method in brief: (§4)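 Luminescence readout at each listed time point; HEK293, 600 cells/well, RealTime-Glo MT reagent added with cells; compounds pinned (23 nL in DMSO) after 5 h at 37 C; continuous culture at 37 C.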
Assay [9] in a line: A CellTox Green Cytotoxicity Assay to monitor cytotoxicity in HEK293 cells - 32 hour (AID 1224881). Note: nearly all actives have a fitted effect of over 40% in size. Note: potency is the fitted concentration of half-maximal effect. The method in brief:
as §1

Assay [10] is described as follows: A CellTox Green Cytotoxicity Assay to monitor cytotoxicity in HepG2 cells - 0 hour (AID 1224882). Note: nearly all actives have a fitted effect of over 35% in size. The method, boiled down: as §2
A short description of assay [11]: A CellTox Green Cytotoxicity Assay to monitor cytotoxicity in HepG2 cells - 32 hour (AID 1224883). Note: nearly all actives have a fitted effect of over 50% in size. Note: potency is the fitted concentration of half-maximal effect. The method, boiled down: as §2
The nature of assay [12]: A CellTox Green Cytotoxicity Assay to monitor cytotoxicity in HEK293 cells - 8 hour (AID 1224884). Note: nearly all actives have a fitted effect of over 35% in size. The method in brief:
as §1

Assay [13] in a line: qHTS RealTime-Glo MT Cell Viability Assay in HepG2 cells - 16 hour (AID 1224885). Note: nearly all actives have a fitted effect of over 50% in size. Note: potency is the fitted concentration of half-maximal effect. The method, boiled down:
as §3

Assay [14] can be described thus: qHTS RealTime-Glo MT Cell Viability Assay in HEK293 cells - 8 hour (AID 1224887). For activity change, negative = cytotoxicity: top concentration of the series differs between compounds. Note: nearly all actives have a fitted effect of over 50% in size. Note: potency is the fitted concentration of half-maximal effect. The method in brief: as §4
The nature of assay [15]: A CellTox Green Cytotoxicity Assay to monitor cytotoxicity in HEK293 cells - 16 hour (AID 1224888). Note: nearly all actives have a fitted effect of over 35% in size. Note: potency is the fitted concentration of half-maximal effect. The method in brief: as §1
Assay [16] can be described thus: qHTS RealTime-Glo MT Cell Viability Assay in HepG2 cells - 0 hour (AID 1224889). Note: nearly all actives have a fitted effect of over 50% in size. The method, boiled down: as §3
Assay [17] can be described thus: A CellTox Green Cytotoxicity Assay to monitor cytotoxicity in HepG2 cells - 8 hour (AID 1224890). Note: nearly all actives have a fitted effect of over 45% in size. Note: potency is the fitted concentration of half-maximal effect. The method, boiled down: as §2
Assay [18] can be described thus: qHTS RealTime-Glo MT Cell Viability Assay in HEK293 cells - 40 hour (AID 1224874). Note: nearly all actives have a fitted effect of over 50% in size. Note: potency is the fitted concentration of half-maximal effect. Conditions: RealTime-Glo luminescence; max response: active compounds read low. The method in brief: as §4
A short description of assay [19]: qHTS RealTime-Glo MT Cell Viability Assay in HEK293 cells - 24 hour (AID 1224886). For activity change, negative = cytotoxicity: top concentration of the series differs between compounds. Note: nearly all actives have a fitted effect of over 50% in size. Note: potency is the fitted concentration of half-maximal effect. The method, boiled down:
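Homogeneous bioluminescent viability format in HEK293 cells (600 cells/well). Following 5 h at 37 C/5% CO2, 23 nL compound was pintooled; the signal was measured repeatedly during 40 h incubation.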

Results on 13 molecules are retold here after PubChem BioAssay (Tox21).

Several values for one entry are separate records, joined by “and”; a condition that tells them apart may be missing. Equal entries are not always repeated. A number with no mark means an inactive call. Records with an inconclusive call do not appear. Activity calls are given as the source filed them. Calls come from the whole dose curve; as a rule, active = well fitted curve in the direction sought with a large enough effect in the repeat runs; inconclusive = weak or mixed curves; inactive = no such curve, though single readings can be large; an effect the other way counts as inactive or inconclusive.
% is set by controls: 0 for no effect and ±100 for the full control effect.

`Cc1cc(SCc2sc(-c3ccc(C(F)(F)F)c(F)c3)nc2C)ccc1OCC(=O)O`: the Potency result in assay [1], in assay [2], in assay [3], in assay [4], in [5] and in assay [6] was “inactive” each time. Besides, the Potency entry in assay [7], in assay [8], in assay [9], in [10], in assay [11] and in assay [12] was “inactive” each time. Also, the Potency entry in [13], in assay [14], in assay [15], in assay [16] and in assay [17] was “inactive” in each case.

`[Cd+2].[Cl-].[Cl-]`: the Potency in assay [1] is 24.8 µM (active) and 7.76 µM (active); in assay [18], 12.4 µM (active); in assay [6] it was 22.1 µM (active) and 38.9 µM (active); in assay [7], 19.7 µM (active) and 24.5 µM (active); in assay [9], 44 µM (active) and 15.5 µM (active); in assay [11], 22.1 µM (active) and 24.5 µM (active). Also, the Potency entry in [2], in assay [3], in [8], in [10], in assay [12] and in assay [13] was “inactive” each time. Besides, the Potency result in assay [15], in assay [16] and in assay [17] was “inactive” in each case.

Turning to `C1CCC2CCCCC2C1` (stereo not given), the Potency entry in assay [1], in assay [2], in assay [3], in [5], in assay [6] and in [7] was “inactive” throughout. The Potency entry in [9], in assay [11], in [12], in assay [13], in [19] and in [14] was “inactive” throughout. For the same molecule, the Potency entry in assay [15], in [16] and in assay [17] was “inactive” in each case. Also, in assay [18], the max response is 15.5%.

On to `Oc1cc(Cl)c(Cl)c(Cl)c1`, for which the Potency in assay [1] was 13.1 µM (active); in [9], 11.7 µM (active). Also, the Potency entry in assay [2], in assay [3], in assay [4], in assay [5], in assay [6] and in [8] was “inactive” each time. For the same molecule, the Potency result in assay [10], in [12], in assay [13], in [14], in assay [15] and in assay [17] was “inactive” in each case.

In the case of `OC(c1ccc(Cl)cc1)(c1ccc(Cl)cc1)C(Cl)(Cl)Cl`, in [1], the Potency was 49 µM (active). The Potency result in assay [2], in assay [3], in assay [4], in assay [5], in assay [6] and in [7] was “inactive” throughout. For the same molecule, the Potency entry in assay [8], in assay [10], in assay [11], in [12], in [13] and in assay [15] was “inactive” each time. For the same molecule, the Potency entry in assay [16] and in [17] was “inactive” throughout.

In the case of `CCCN(CCC)CCc1c[nH]c2ccccc12`, the Potency entry in assay [1], in [2], in assay [3], in assay [4], in [5] and in [6] was “inactive” each time. The Potency entry in [8], in assay [9], in [10], in assay [12], in [13] and in assay [19] was “inactive” throughout. The Potency result in assay [14], in assay [15], in assay [16] and in assay [17] was “inactive” each time. In addition, the max response in assay [18] was -15.2%.

As to `Oc1cccc(-c2ccccc2)c1`, the Potency entry in assay [1], in [2], in [3], in assay [4], in assay [5] and in assay [6] was “inactive” in each case. Also, the Potency entry in assay [7], in assay [9], in [10], in assay [12], in assay [13] and in assay [15] was “inactive” throughout. For the same molecule, the Potency result in assay [16] and in [17] was “inactive” throughout.

On to `C[CH2][Hg][N]1C(=O)C2C(C1=O)C1(Cl)C(Cl)=C(Cl)C2(Cl)C1(Cl)Cl` (stereo not given), for which the Potency is 4.65 µM (active) in assay [1]; 7.37 µM (active) in [2]; 2.08 µM (active) in [18]; 4.65 µM (active) in assay [3]; 6.57 µM (active) in assay [4]; 6.57 µM (active) in assay [5]. Besides, the Potency is 7.37 µM (active) in assay [6]; 6.57 µM (active) in assay [7]; 4.65 µM (active) in [9]; 8.27 µM (active) in assay [11]; 6.57 µM (active) in assay [13]; 2.33 µM (active) in [19]. Also, the Potency in [14] was 3.69 µM (active); in [15], 4.65 µM (active); in [17], 8.27 µM (active). Also, the cytotoxicity in assay [10] was 1.33% [at 15.8 µM]. Further, the activity change, negative = cytotoxicity in [16] was -6.6% [at 15.8 µM].

For `CC(=O)c1cc(C(C)(C)C)cc2c1CCC2(C)C`, the Potency in assay [1], in assay [3] and in assay [9] was 38.9 µM (active) in each case. The Potency result in assay [2], in assay [5], in assay [8], in [10], in [12] and in assay [13] was “inactive” in each case. The Potency result in [19], in [15], in [16] and in [17] was “inactive” throughout. For the same molecule, the max response in assay [18] was -21.2%.

Consider `CC(=[OH+])/C=C(/C)[O-].CC(=[OH+])/C=C(\C)[O-].CC(=[OH+])/C=C(\C)[O-].[Fe]`, for which the Potency result in assay [1], in [2], in assay [3], in assay [5], in assay [6] and in assay [7] was “inactive” in each case. In addition, the Potency result in assay [10], in assay [13], in assay [19], in [14], in assay [15] and in assay [16] was “inactive” in each case. Further, the Potency entry in assay [17] was “inactive”. In addition, the max response in [18] was 5.66%.

As to `ClC(Cl)=C(Cl)Cl`, the Potency entry in assay [1], in [2], in assay [3], in [5], in [6] and in assay [7] was “inactive” throughout. In addition, the Potency entry in [9], in assay [10], in assay [11], in [12], in assay [13] and in [19] was “inactive” throughout. The Potency result in assay [15], in [16] and in [17] was “inactive” in each case. The max response in assay [18] is 0.0111%.

As to `CCOP(=S)(OCC)SCS(=O)(=O)CC`, the Potency entry in assay [1], in assay [2], in assay [3], in assay [4], in assay [5] and in [6] was “inactive” each time. In addition, the Potency result in [7], in assay [9], in [10], in [11], in [12] and in assay [13] was “inactive” in each case. Besides, the Potency result in assay [15], in assay [16] and in assay [17] was “inactive” throughout.

As to `O=[N+]([O-])O.O=[N+]([O-])O.[Cd]`, the Potency in [1] was 6.92 µM (active); in assay [18], 24.5 µM (active); in assay [6] it was 49 µM (active); in [7], 43.6 µM (active); in [9], 38.9 µM (active); in [11], 43.6 µM (active). Further, the Potency result in [2], in assay [4], in assay [8], in [10], in assay [12] and in assay [13] was “inactive” each time. Moreover, the Potency result in assay [14], in [15], in [16] and in assay [17] was “inactive” each time.
